# Experimental data reported in PubChem BioAssay.
# Where “and” joins values, the source holds several entries; their conditions need not be identical. Equal entries are not always repeated. Results filed as inconclusive are left out. Calls of active or inactive are those of the source. Rule as the data show it, unless noted: active = inhibition above about 80%; inactive = the rest.
# Key:
# [1] = growth inhibition of DIPG cells – cell-based, MIPE5.0 library, qHTS (AID 1347068; cut-off not given, nearly all actives have IC50 up to about 30 µM); conditions: SU-DIPG-XXV viability
# [2] = growth inhibition, single agent or in combination, cell-based, chromothripsis tumors, cisplatin or BGB combos (AID 1671449); conditions: LFS_MB_P medulloblastoma cells;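 also: cells exposed for 96 hours; 0% = vehicle DMSO and 100% = killing by high DMSO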
# [3] = growth inhibition, single agent and combos, cell-based, chromothripsis tumors, cisplatin or BGB combos (AID 1671450); conditions: HDN33 neuroblastoma cells, stronger effect = higher value;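 also: cells exposed to compound for four days; 0% = vehicle DMSO and 100% = cell killing by high DMSO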
# [4] = growth inhibition, single agents and combos, ICB984, cell-based, cisplatin or BGB combos, synergistic combos for chromothripsis tumors (AID 1671451; call rule not given here;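 also: cells exposed for 96 hours before readout; 0% = vehicle DMSO and 100% = killing by high DMSO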); conditions: ICB984 medulloblastoma cells, drug combinations, stronger effect = higher value
# [5] = growth inhibition, single agents and combos, LFS_MB_1R, cell-based, cisplatin or BGB combos, synergistic combos for chromothripsis tumors (AID 1671452); conditions: LFS_MB_1R medulloblastoma cells, stronger effect = higher value;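 also: cells exposed for 96 hours before readout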
# [6] = growth inhibition, single agents and combos, HTB85, cell-based, BGB or cisplatin IC20 combos, synergistic combos for chromothripsis tumors (AID 1671453); conditions: HTB85 osteosarcoma cells, drug combinations, stronger effect = higher value;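 also: cells exposed for 96 hours before readout; 0% = vehicle DMSO and 100% = high DMSO killing control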
# [7] = growth inhibition, single agents and combos, CRL2098, cell-based, BGB or cisplatin IC20 combos, synergistic combos for chromothripsis tumors (AID 1671454); conditions: CRL2098 osteosarcoma cells, drug combinations, stronger effect = higher value;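 also: cells exposed for 96 h before readout; 0% = vehicle DMSO and 100% = killing by high DMSO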
# [8] = growth inhibition, single agents and combos, HD-MB03, cell-based, BGB or cisplatin IC20 combos, synergistic combos for chromothripsis tumors (AID 1671455; in the data active = inhibition above about 83%;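 also: 0% = vehicle DMSO and 100% = high DMSO as cytotoxic control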); conditions: HD-MB03 medulloblastoma cells, stronger effect = higher value
# [9] = growth inhibition, single agents and combos, UWB1.289, cell-based, BGB or cisplatin combos, synergistic combos for chromothripsis tumors (AID 1671456); conditions: UWB1.289 ovarian carcinoma cells, stronger effect = higher value;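 also: cells exposed to compound for four days; 0% = vehicle DMSO and 100% = killing by high DMSO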
# [10] = growth inhibition, single agents and combos, LFS_MB_2R, cell-based, cisplatin combos, synergistic combos for chromothripsis tumors (AID 1671457); conditions: LFS_MB_2R medulloblastoma cells, stronger effect = higher value;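 also: cells exposed to compound for four days before readout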
# [11] = growth inhibition, MDA-MB-436, cell-based, BGB or cisplatin combos, synergistic combos for chromothripsis tumors (AID 1671458; call rule not given here;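 also: cells exposed for 96 hours; 0% = vehicle DMSO and 100% = killing by high DMSO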); conditions: MDA-MB-436 breast carcinoma growth inhibition, drug combinations, stronger effect = higher value
# [12] = UWB1.289_BRCA1 ovarian cancer growth, cell-based, BGB or cisplatin combinations (AID 1671459); conditions: UWB1.289 BRCA1 ovarian carcinoma, drug combinations, stronger effect = higher value
# [13] = drug combination toxicity in non-malignant astrocytes – cell-based, BGB or cisplatin IC20 combos, cytotoxicity control for chromothriptic childhood tumor combination screen (AID 1671460); conditions: Human astrocytes, viability inhibition, drug combinations, at 0.5 µM, stronger effect = higher value;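 also: cells exposed to compounds for 96 hours before viability readout; 0% = vehicle and 100% = killing control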
# [14] = BT084 cell growth, single and combined drugs, ICGC_MB145, cisplatin and BGB IC40 combos (AID 1671461); conditions: BT084 medulloblastoma cells, drug combinations, stronger effect = higher value;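 also: cells exposed to drugs for 96 hours; 0% = vehicle DMSO and 100% = high DMSO full killing control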
# [15] = RCMB18 cell growth, single agent and combined, cisplatin and BGB IC40 combos (AID 1671462); conditions: RCMB18 medulloblastoma cells, stronger effect = higher value;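 also: cells exposed to compound for four days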
# [16] = CRL1545 cell growth, single agent and combined, cisplatin and BGB IC20 combos (AID 1671464); conditions: CRL1545 osteosarcoma cells, stronger effect = higher value;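 also: cells exposed to compound for 96 hours before readout; 0% = vehicle DMSO and 100% = high DMSO killing control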
# [17] = viability loss with induced miR-34 in A549 – imaging, A549 dox-inducible miR-34, nuclei and caspase counts, primary screen (AID 1347080;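 active = compounds whose cell count with miR-34 switched on is under 0.7 times the count with it off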); conditions: A549 miR-34 inducible, Hoechst nuclei count, 48 h
# [18] = measured here: combination with BGB IC40, at 0.05 µM
# [19] = measured here: with BGB IC20 combination, at 0.5 µM
# [20] = measured here: with cisplatin IC20 combination, at 0.5 µM
# [21] = measured here: combination with cisplatin, at 0.5 µM
# [22] = measured here: combination with cisplatin, at 5 µM
# [23] = stronger effect = lower value, cell number ratio, induced over uninduced
# [24] = measured here: relative caspase fold change +Dox/-Dox
# [25] = measured here: total cells with miR-34 induction, stronger effect = lower value
# [26] = measured here: total cells without miR-34 induction
smiles,measurement,setting,value
NCCOc1cc(C(=O)Nc2cc(OCCN)c3ccccc3n2)nc(C(=O)Nc2cc(OCCN)c3ccccc3n2)c1,outcome,[1],inactive
same,inhibition,"[2]; at 0.5 µM, stronger effect = higher value",2.22% (inactive)
same,inhibition,"[2]; measured here: combination with BGB IC20, at 0.005 µM",-38.8%
same,inhibition,"[2]; measured here: combination with BGB IC40, at 0.005 µM",62.7%
same,inhibition,[2]; [18],-24.9%
same,inhibition,"[2]; measured here: combination with cisplatin, at 0.5 µM, stronger effect = higher value",12.8%
same,inhibition,"[2]; measured here: combination with cisplatin, at 5 µM, stronger effect = higher value",-64.9%
same,inhibition,"[3]; BGB combo, at 5 µM",-54.1%
same,inhibition,[3]; at 0.5 µM,-9.7% (inactive)
same,inhibition,"[3]; cisplatin combo, at 5 µM",-17.5%
same,inhibition,[3]; [19],-37.5%
same,inhibition,[3]; [20],8.64%
same,inhibition,"[3]; single agent, at 5 µM",-33.3%
same,inhibition,"[4]; BGB IC20 combo, at 0.005 µM",-1.03%
same,inhibition,"[4]; BGB IC40 combo, at 0.005 µM",-1.14%
same,inhibition,"[4]; BGB IC40 combo, at 0.05 µM",41.5%
same,inhibition,[4]; at 0.5 µM,-7.14% (inactive)
same,inhibition,"[4]; cisplatin combo, at 0.05 µM",38.8%
same,inhibition,"[4]; cisplatin combo, at 0.5 µM",5%
same,inhibition,"[4]; cisplatin combo, at 5 µM",-7.59%
same,inhibition,"[4]; measured here: 5 uM single agent, at 5 µM",-6.04%
same,inhibition,[5]; at 0.5 µM,-45.4% (inactive)
same,inhibition,[5]; [18],-42.8%
same,inhibition,[5]; [21],-52.8%
same,inhibition,[5]; [22],-9.07%
same,inhibition,[6]; at 0.5 µM,-5.41% (inactive)
same,inhibition,"[6]; measured here: with BGB IC20, at 0.5 µM",16.9%
same,inhibition,"[6]; measured here: with BGB IC20, at 5 µM",14.7%
same,inhibition,"[6]; measured here: with cisplatin IC20, at 0.5 µM",-18.6%
same,inhibition,"[6]; measured here: with cisplatin IC20, at 5 µM",11.6%
same,inhibition,"[6]; single agent, at 5 µM",-2.66%
same,inhibition,[7]; at 0.5 µM,-35.9% (inactive)
same,inhibition,"[7]; measured here: combination with BGB at IC20, at 0.5 µM",-36.6%
same,inhibition,"[7]; measured here: combination with cisplatin at IC20, at 0.5 µM",-37.8%
same,inhibition,[8]; at 0.5 µM,-13.1% (inactive)
same,inhibition,"[8]; measured here: combo with BGB at IC20, at 0.5 µM",-12.1%
same,inhibition,"[8]; measured here: combo with cisplatin at IC20, at 0.5 µM",-20.4%
same,inhibition,[9]; at 0.5 µM,-1.71% (inactive)
same,inhibition,"[9]; measured here: inhibition with BGB combination, at 0.05 µM",-20.7%
same,inhibition,"[9]; measured here: inhibition with cisplatin combination, at 0.05 µM",-14.5%
same,inhibition,[10]; at 0.5 µM,-18.8% (inactive)
same,inhibition,[10]; [21],-2.5%
same,inhibition,[10]; [22],-13.9%
same,inhibition,[11]; at 0.5 µM,0.88% (inactive)
same,inhibition,"[11]; measured here: BGB combination, at 0.5 µM",5.33%
same,inhibition,"[11]; measured here: BGB combination, at 5 µM",54.3%
same,inhibition,"[11]; measured here: cisplatin combination, at 0.5 µM",-17.7%
same,inhibition,"[11]; measured here: cisplatin combination, at 5 µM",63.8%
same,inhibition,"[12]; BGB combination, concentration series, at 5 µM",15.3%
same,inhibition,[12]; at 0.5 µM,-6.49% (inactive)
same,inhibition,"[12]; cisplatin combination, concentration series, at 5 µM",19.1%
same,inhibition,[13],5.8% (inactive)
same,inhibition,[13]; measured here: combo with BGB IC20,5.26%
same,inhibition,[13]; measured here: combo with cisplatin IC20,9.36%
same,inhibition,[14]; at 0.5 µM,-11.2% (inactive)
same,inhibition,"[14]; cisplatin combination, at 0.5 µM",-3.81%
same,inhibition,"[14]; cisplatin combination, at 5 µM",-140%
same,inhibition,"[14]; measured here: BGB IC40 combination 0.05 uM, at 0.05 µM",-28.5%
same,inhibition,"[14]; single agent, at 5 µM",-22.2%
same,inhibition,[15]; at 0.5 µM,-16.6% (inactive)
same,inhibition,"[15]; cisplatin combo, at 5 µM",-19.4%
same,inhibition,"[15]; measured here: BGB IC40 combination, at 0.05 µM",-9.5%
same,inhibition,[15]; [21],-38.3%
same,inhibition,"[15]; single agent, at 5 µM",-10.4%
same,inhibition,[16]; at 0.5 µM,11.6% (inactive)
same,inhibition,[16]; [19],-1.76%
same,inhibition,[16]; [20],17%
same,inhibition,"[16]; single agent, at 0.05 µM",-15.4%
same,inhibition,"[16]; single agent, at 5 µM",55%
O=C(C(c1ccccc1)c1ccccc1)N1CCN(CC(O)COc2cccc3ncccc23)CC1 (centres undefined),outcome,[1],inactive
COc1nnc2ccc(N3CCC(c4ccc(OCCN5CCN(C)C(=O)[C@H]5C)cc4)CC3)nn12,outcome,[1],inactive
O=C(O)C[C@H]1CCc2c1[nH]c1ccc(OCc3ccc(C4CCCC4)c(C(F)(F)F)c3)cc21,outcome,[1],inactive
CC#CC(=O)N1CC[C@@H](n2c(=O)n(-c3ccc(Oc4ccccc4)cc3)c3c(N)ncnc32)C1,outcome,[1],inactive
CC=CCC(C)C(O)C1C(=O)NC(CC)C(=O)N(C)CC(=O)N(C)C(CC(C)C)C(=O)NC(C(C)C)C(=O)N(C)C(CC(C)C)C(=O)NC(C)C(=O)NC(C)C(=O)N(C)C(CC(C)C)C(=O)N(C)C(CC(C)C)C(=O)N(C)C(C(C)C)C(=O)N1C (centres undefined),fold change,[17]; [23],1.07 (inactive) and 0.992 (inactive)
same,fold change,[17]; [24],0.343 and 1.41
CCCCC[C@H](O)/C=C/[C@H]1CC[C@H](O)[C@@H]1C/C=C\CCCC(=O)O,fold change,[17]; [23],0.956 (inactive)
same,fold change,[17]; [24],1.76
same,cell count,[17]; [25],6120
same,cell count,[17]; [26],6400
C[C@H](NC(=O)[C@H]1NCC[C@@H]1O)c1ccc(-c2noc(CCC3CCCC3)n2)cc1,outcome,[1],inactive
CCCCCCCCCCCCCCCC(=O)NC(CO)CO,fold change,[17]; [23],0.966 (inactive)
same,fold change,[17]; [24],0.974
same,cell count,[17]; [25],5260
same,cell count,[17]; [26],5440
